Screening results as filed in PubChem BioAssay.
This is a sample that favours compounds with a hit; in the whole collection about 4.1% have one here.
ALR H2O2 inh: inhibitors of human sulfhydryl oxidase ALR; P55789; purified ALR, DTT oxidation, H2O2 HRP-luminol luminescence; inhibition, % (no concentration beside the values); 290,000 compounds, 3.8% hits;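 active means mean replicate inhibition above about 79%, with every replicate also reaching it, limit read from the data; inconclusive means only one of the two criteria met; inactive means mean below limit and not every replicate reaching it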
Target sequence (P55789 whole entry, looked up): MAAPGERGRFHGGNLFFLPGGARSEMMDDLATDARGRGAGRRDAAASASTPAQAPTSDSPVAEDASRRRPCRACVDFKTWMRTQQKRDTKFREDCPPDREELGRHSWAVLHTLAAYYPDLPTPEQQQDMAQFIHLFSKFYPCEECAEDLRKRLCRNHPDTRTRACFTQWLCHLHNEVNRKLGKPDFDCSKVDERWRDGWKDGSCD
Env fusion inh: inhibitors of HIV Env-mediated cell fusion | HeLa-JRFL Env/CEM21 cell fusion, luciferase | inhibition, % at 12.3 µM | 360,000 compounds, 1.1% hits;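 active means mean replicate inhibition score of at least 50 and every replicate individually at or above 50; inconclusive means only one of the two criteria met; inactive means mean below 50 and not all replicates reaching 50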;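 further: 0% = plate neutral controls and 100% = maraviroc near 300 nM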
F508del corr: correctors of CFTR F508del function in bronchial epithelial cells. CFBE cells, YFP halide quenching; stimulated with forskolin plus potentiator P3; % fluorescence drop versus neutral controls. activity (quench increase), % at 7.58 µM. 350,000 compounds, 0.36% hits. AID 720511;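 active means mean added fluorescence quench of at least 8% versus neutral control, with both replicates also reaching 8%; inconclusive means only one of the mean or replicate conditions met; inactive means mean below 8% and not both replicates reaching 8%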;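 further: cells transiently co-express mutant CFTR-F508del with the halide-sensitive YFP; corrector assay measuring rescue of mutant channel to the surface after 24 h compound exposure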
PglD inh: inhibitors of Campylobacter jejuni PglD acetyltransferase. purified PglD enzyme, DTNB colorimetric CoA detection. inhibition, % at 12.5 µM. 360,000 compounds, 0.098% hits. AID 602405; in the data active means inhibition above about 16%, passing the limit was not always enough; inconclusive means no clear call, values can overlap the other calls
Casp6 inh: inhibitors of human caspase-6. purified caspase-6, Z-VEID-R110 cleavage fluorescence. inhibition, % at 12.5 µM. 350,000 compounds, 0.53% hits;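 active means mean inhibition across replicates at least about 35%, with every replicate also reaching that limit, limit read from the data; inconclusive means only one of the two criteria met; inactive means neither criterion met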;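 further: 0% = median of neutral control wells and 100% = no fluorescence left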
Target sequence (P55212 24-179 limits assumed): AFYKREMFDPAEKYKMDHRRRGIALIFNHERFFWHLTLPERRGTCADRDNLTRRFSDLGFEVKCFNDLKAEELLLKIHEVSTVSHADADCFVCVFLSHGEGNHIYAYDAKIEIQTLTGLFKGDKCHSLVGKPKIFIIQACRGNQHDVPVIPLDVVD
Target sequence (P55212 194-293 limits assumed): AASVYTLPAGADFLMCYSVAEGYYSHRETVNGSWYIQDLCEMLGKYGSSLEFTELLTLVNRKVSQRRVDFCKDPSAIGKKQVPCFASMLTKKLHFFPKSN
NSD2 inh: blocks human histone methyltransferase NSD2; O96028; NSD2 peptide methylation, AlphaScreen, 120 min; inhibition, % at 12.5 µM; 310,000 compounds, 0.54% hits; AID 743445; in the data active means inhibition above about 50%
* marks the source's active call; other numbers are inactive results; ? = inconclusive; nt = no result given; [ ] = dose if it differs, or a comment.

SMILES	ALR H2O2 inh	Env fusion inh	F508del corr	PglD inh	Casp6 inh	NSD2 inh
CCCC(=O)Nc1ccc2c(c1)C(=O)N(C)[C@@H]1CC[C@@H](CC(=O)NCc3ccccc3)O[C@H]1CO2	nt	-2[16.7 µM]	0	-2	-2	nt
Cn1c(=O)oc2cc(S(=O)(=O)N3CCCCC3)ccc21	-1	21	-1	1	nt	8
Cc1cc(C)nc(NS(=O)(=O)c2ccc(NC(=O)CSc3nc4ccccc4[nH]3)cc2)n1	5	15	nt	-2	0	7
O=C(O)c1ccc2c(=O)n3c(nc2c1)/C(=C/c1cccc(Cl)c1Cl)CCCC3	97*	nt	nt	1	nt	-1
C[C@H](CO)N1C[C@H](C)[C@H](CN(C)S(=O)(=O)c2ccccc2)Oc2ccc(NS(=O)(=O)c3ccccc3)cc2CC1=O	nt	91*[16.7 µM]	-3	3	2	nt
COc1ccccc1N1C(=O)CC(N(O)c2ccccc2)C1=O (stereo unspecified)	36	3	-2	nt	2	-1
Cc1ccc(/C=C/C(=O)Nc2sc3c(c2C#N)CCCC3)o1	93*	13	nt	1	5	2
CC(C)NC(=O)CSc1c2c(nc3ccccc13)CCCC2	76*	-3	0	nt	2	-2
CC(=O)N1CCN(c2ccc(NCc3ccc(C)s3)cc2)CC1	99*	nt	1	-2	0	nt
OCC#CCSc1nnc(-c2ccc(Br)cc2)o1	4	4	nt	7	nt	-1
CN(C)CCCn1c2c(c(SCC(=O)Nc3ccc4c(c3)OCCO4)nc1=O)CCC2	99*	-12	1	7	-16	3
CC(=O)c1sc2c(c1OC(=O)c1ccccc1)c(=O)n(-c1ccccc1)c(=S)n2-c1ccccc1	nt	62*	8	nt	1	-2
Cc1ccc(/C=C2\C(=N)N3N=C(CC(=O)N4CCOCC4)SC3=NC2=O)o1	92*	8	1	-8	38*	4
O=C(c1ccc(OCCN2CCCCC2)cc1)c1c(-c2ccc(O)cc2)sc2cc(O)ccc12	91*	1	3	0	-1	nt
CN(CCc1ccccc1)C(c1ccnc2ccccc12)c1nnnn1-c1ccc2c(c1)OCCO2 (stereo unspecified)	nt	60*	2	nt	-1	nt
CO[C@@H]1CC[C@H]2CCN(C)C(=O)C[C@H](c3ccccc3)CN(C)C(=O)c3cccc(C#N)c3OC[C@H]1O2	nt	19[16.7 µM]	nt	1	-3	nt
Cc1cccc(NC(=O)CSc2ncnc3sc(C)cc23)c1	-3	-7	2	5	4	nt
CN1[C@@H]2Cn3c(ccc(/C=C/c4ccccc4)c3=O)[C@H]1[C@@H](C(=O)NC1CCC1)[C@@H]2CO	nt	nt	1	0	4	nt
O=S(=O)(Cc1ccccc1)NCC[C@@H]1CC[C@H](NS(=O)(=O)c2ccccc2)[C@@H](CO)O1	nt	-1[16.7 µM]	0	-1	-1	nt
COCCNC(=S)N(CCc1c(C)[nH]c2ccccc12)Cc1ccco1	87*	6	1	nt	0	5
CC1(Cc2ccc(Cl)cc2)C(=O)Nc2ccc(-c3cccnc3)cc21 (stereo unspecified)	nt	69*	4	-5	4	3
CCN1CCN(CCC2Oc3cc([N+](=O)[O-])ccc3NC2=O)CC1 (stereo unspecified)	3	3	1	-8	-1	11
CCCNC(=O)N1C[C@@H]2[C@H](c3ccccc31)[C@@H](CO)N2Cc1ccc(OC)cc1	nt	nt	0	-1	-1	nt
CCCC(=O)Nc1ccc2c(c1)C(=O)N(C)[C@H]1CC[C@@H](CC(=O)NCc3ccccc3F)O[C@@H]1CO2	nt	-11[16.7 µM]	0	1	nt	nt
COC(=O)C1=C(NC(=O)c2cccc(OC)c2)CCS1	97*	nt	1	0	1	-4
SMILES	ALR H2O2 inh	Env fusion inh	F508del corr	PglD inh	Casp6 inh	NSD2 inh
CCN(CC)c1ccc(NS(=O)(=O)c2ccc3c(c2)oc(=O)n3C)c(C)c1	99*	nt	-3	-3	7	nt
Fc1cccc(Nc2nc(-c3ccncc3)nc3ccccc23)c1	5	16	nt	-8	53*	-1
Nn1c(SCc2cn3cc(Cl)ccc3n2)nnc1-c1ccncc1	98*	-24	1	nt	3	8
COc1ccc(S(=O)(=O)N2CCOCC2)cc1NC(=O)c1cc2c(s1)CCCC2	-3	1	nt	nt	nt	-1
CC(C)NS(=O)(=O)c1ccc(CCC(=O)Nc2cc(Cl)ccc2Oc2ccccc2)cc1	-7	nt	nt	3	nt	0
Cc1ccc(-n2c(C)cc(/C=N/NC(=O)CC3(C)OCCO3)c2C)c(C)c1	6	nt	nt	nt	nt	1
CCN(CC)C(=O)c1ncn2c1C(=O)NC[C@@H]2C	nt	117*	-1	nt	-4	nt
O=C(CCl)N1N=C(c2cccs2)CC1c1ccco1 (stereo unspecified)	15	27	-1	nt	9	8
CN(C)c1ccc(C2CC(=O)OC3=C2C(=O)CC(C)(C)C3)cc1 (stereo unspecified)	99*	-5	2	nt	2	6
CCN1/C(=C2\C(=O)N(C)C(=S)N2c2ccccc2)C=Cc2ccccc21	98*	10	1	-5	-1	13
O=C(NCc1ccc2c(c1)OCO2)c1cc(-c2ccccc2)c(N2CCOCC2)s1	9	nt	nt	3	nt	-1
Cc1ccc(NC(=O)CSc2nc3c(c(=O)[nH]2)CCC3)cc1C	18	nt	0	-5	-1	1
CCC(=O)Nc1ccc2c(c1)OC[C@H](C)N(C(=O)C1CC1)C[C@@H](C)[C@@H](OC)CN(C)C2=O	nt	-9[16.7 µM]	-1	1	nt	nt
CCOc1ccc(S(=O)(=O)NCc2ccncc2)cc1	-22	85*	nt	7	nt	0
C[C@@H]1CCCCO[C@@H](CN(C)S(=O)(=O)c2cccs2)[C@@H](C)CN([C@@H](C)CO)C(=O)c2cc(NC(=O)NC3CCCCC3)ccc2O1	nt	21[16.7 µM]	4	-1	nt	nt
COc1ccc(-c2cnc3c(c2)C(=O)N([C@@H](C)CO)C[C@@H](C)[C@@H](CN(C)S(=O)(=O)c2ccc(OC)cc2)O3)cc1	nt	-4[16.7 µM]	-3	nt	nt	nt
CC(=O)N/C(=C\c1ccccc1)C(=O)OCC(=O)NC(C)C12CC3CC(CC(C3)C1)C2 (stereo unspecified)	-4	106*	nt	nt	nt	19
CCn1c(CNC(C)=O)nnc1SCC(=O)c1ccc(Br)cc1	96*	nt	nt	2	nt	4
